Bioassay records deposited in PubChem BioAssay by several laboratories.
Gli-Sufu block: antagonists of Gli-Sufu signaling; Sufu-KO-LIGHT fibroblasts, Gli luciferase reporter luminescence; inhibition, % at 5 µM; hit rate 0.74% among 340,000;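 active means inhibition above about 55%, limit read from the data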;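 further: 0% = DMSO-treated cells and 100% = wells with medium but no cells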
Jurkat NFkB inh: lowers PMA/ionomycin-induced NF-kB signal in Jurkat cells | PMA/ionomycin-induced NF-kB luciferase reporter, luminescence | inhibition, % at 4 µM | hit rate 0.53% among 330,000; in the data active means inhibition above about 50%
Mdm2-MdmX inh: inhibitors of human Mdm2/MdmX interaction. inhibition, % at 8 µM. O15151+Q00987. hit rate 3% among 330,000. SaOS-2 split-luciferase Mdm2/MdmX complementation, luminescence;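 active means inhibition of at least 50% at 8 µM in the primary screen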
Target sequence (O15151 whole entry, looked up): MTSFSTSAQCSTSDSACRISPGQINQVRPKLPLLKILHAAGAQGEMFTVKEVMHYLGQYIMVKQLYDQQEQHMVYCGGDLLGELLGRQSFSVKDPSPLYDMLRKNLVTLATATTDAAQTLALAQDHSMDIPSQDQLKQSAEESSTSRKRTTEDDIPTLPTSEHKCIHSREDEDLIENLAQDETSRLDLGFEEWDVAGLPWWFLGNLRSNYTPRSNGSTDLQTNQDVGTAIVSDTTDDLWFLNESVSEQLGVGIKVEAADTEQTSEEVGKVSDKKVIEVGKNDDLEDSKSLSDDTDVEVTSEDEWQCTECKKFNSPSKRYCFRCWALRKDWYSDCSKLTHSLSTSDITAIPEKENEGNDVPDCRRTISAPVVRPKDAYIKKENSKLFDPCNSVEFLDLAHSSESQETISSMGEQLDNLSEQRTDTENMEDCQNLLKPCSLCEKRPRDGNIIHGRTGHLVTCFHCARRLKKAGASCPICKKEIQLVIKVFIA
Target sequence (Q00987 whole entry, looked up): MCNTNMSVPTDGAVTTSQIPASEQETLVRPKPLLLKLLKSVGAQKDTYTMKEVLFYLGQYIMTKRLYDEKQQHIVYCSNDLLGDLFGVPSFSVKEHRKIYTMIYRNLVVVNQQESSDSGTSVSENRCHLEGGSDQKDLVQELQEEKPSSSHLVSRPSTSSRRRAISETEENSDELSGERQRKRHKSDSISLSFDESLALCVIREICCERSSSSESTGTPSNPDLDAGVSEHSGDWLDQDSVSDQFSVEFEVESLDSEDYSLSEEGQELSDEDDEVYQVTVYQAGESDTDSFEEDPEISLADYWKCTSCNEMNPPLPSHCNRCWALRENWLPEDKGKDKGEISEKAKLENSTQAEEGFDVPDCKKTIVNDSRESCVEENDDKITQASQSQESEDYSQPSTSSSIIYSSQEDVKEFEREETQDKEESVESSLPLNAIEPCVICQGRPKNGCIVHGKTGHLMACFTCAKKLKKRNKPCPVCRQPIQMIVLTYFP
aSyn UTR inh: 5' untranslated region of α-synuclein, MLPCN primary screen; inhibition, % (tested at 7.5 µM); alpha-synuclein 5'UTR reporter, inhibitor activity; AID 1813; hit rate 0.82% among 300,000; in the data active means inhibition above about 60%; inconclusive means no clear call, values can overlap the other calls;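 further: H4 neuroglioblastoma cells stably carrying SNCA 5'UTR luciferase fusion; 0% = DMSO wells and 100% = positive control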
697 NFkB inh: lowers PMA/ionomycin-induced NF-kB signal in 697 B cells | 697 B-cell NF-kB luciferase reporter, 16 h | inhibition, % at 4 µM | hit rate 0.33% among 330,000 | AID 435022; in the data active means inhibition above about 35%
CSC inhib: cancer stem cell inhibition. inhibition, % at 7.5 µM. cancer stem cell-like cells viability, luminescence. hit rate 1.1% among 300,000; in the data active means inhibition above about 75%; inconclusive means no clear call, values can overlap the other calls; tested in HMLE shEcad cells
An asterisk follows results filed as active; ? = inconclusive; · = no result shown. Shown are actives, neighbours in structure and some others; about 4.5% of the full set was active somewhere.

SMILES	Gli-Sufu block	Jurkat NFkB inh	Mdm2-MdmX inh	aSyn UTR inh	697 NFkB inh	CSC inhib
Cc1cccc2cc(C#N)c(SCC(=O)N3CC(=O)Nc4ccccc43)nc12	44	48	49	110*	-36	40
CCn1c2ccccc2c2cc(/C=N/NC(=O)c3cc(O)cc(O)c3)ccc21	4	9	-5	20	15	84*
CCN(c1ccccc1)S(=O)(=O)c1cccc(C(=O)OCC(=O)Nc2ccc(NC(C)=O)cc2)c1	-3	-4	-3	·	16	-4
CCCCc1c(C)c(C#N)c2nc3ccccc3n2c1Cl	·	·	·	109*	·	·
COc1cccc(-n2c(=O)c3c(C)c(C(=O)N(C)C)sc3n(CC(=O)NCC3CCCO3)c2=O)c1 (stereo not drawn)	2	-4	11	11	11	-12
CCn1c(=O)c(C(=O)NCc2ccccc2OC)c(O)c2ccccc21	32	-1	-23	3	-18	76*
CC(C)(C)c1ccc(/C=C/C(=O)c2ccc(NC3=NCCCS3)cc2)cc1	31	-6	18	-107	-26	99*
c1ccc(-c2nnc(-c3ccccn3)nc2NC2CCCCC2)cc1	91*	48	17	101*	-42	-11
COc1ccccc1CN1CC(C(=O)N(Cc2cnn(C)c2)C(C)C)CCC1=O (stereo not drawn)	-16	-3	-9	-3	-7	-6
Cc1ccc(S(=O)(=O)N(Cc2cc3ccccc3[nH]c2=O)c2cccc(C)c2)cc1	-12	34	35	-24	-24	15
CCc1ccc(S(=O)(=O)Nc2ccc(O)c3ccccc23)cc1	3	2	34	29	9	92*
CC(C)(O)C(=O)NNC(=S)Nc1cccc(C(F)(F)F)c1	-6	9	-9	-4	11	-6
O=C(Nc1ccc(O)cc1)c1ccc(NC(=O)c2cccs2)cc1	0	-47	-13	-70	-54	85*
Cc1cc2oc(=O)cc(C)c2cc1NC(=O)CCC(=O)O	-3	-3	29	5	2	-17
C#CCN1[C@@H]2CCN(C2)c2cc(Br)ccc2S1(=O)=O	16	·	·	·	·	·
COC1=CC(=O)c2c(ccc3ncnc(N)c23)C1=O	56*	·	·	·	·	·
O=C(Nc1ncc(Cc2ccc(SC(F)F)cc2)s1)c1ccccc1	-60	48	30	68*	-121	68
CCCCOc1ccc(Br)cc1CSC(=N)N	65*	·	·	-14	·	·
CSc1c(CC(=O)NCCCO)n(Cc2ccccc2)c2ccccc12	·	-6	8	3	-7	-4
COC(=O)c1cc(=O)n(Cc2ccc(F)cc2)c(=Nc2ccccc2)s1	9	12	47	-13	10	86*
Cc1ccc(C(=O)Nc2ccc3ncccc3c2)cc1	·	-25	28	84*	-181	0
CCC(=O)N1N=C(c2cccs2)CC1c1ccc(C)cc1 (stereo not drawn)	-3	-4	-12	4	-5	-6
O=C(Nc1ccccc1)N1CCN(c2ccccc2)CC1	3	·	·	·	·	·
O=C(CN1CCCC1c1cccs1)N1CCN(S(=O)(=O)c2cccc(F)c2)CC1 (stereo not drawn)	2	5	24	·	19	·
CC(C)N(CCC(=O)c1ccc2ccccc2c1)Cc1ccccc1	4	-2	36	·	7	75*
SMILES	Gli-Sufu block	Jurkat NFkB inh	Mdm2-MdmX inh	aSyn UTR inh	697 NFkB inh	CSC inhib
O=C(NC(=S)Nc1cccc(Cl)c1N1CCCCC1)c1ccco1	2	6	13	2	3	77*
Cc1ccc(-n2c(Cl)c(Cl)nc(Cl)c2=O)cc1	11	·	·	·	·	91*
COc1ccc(-c2noc(CCCC(=O)N3CCN(c4cc(C)ccc4C)CC3)n2)cc1	7	·	-2	·	-40	·
COc1ccc(NC(=O)NNC(=O)c2ccc3ccccc3c2)cc1OC	10	5	29	20	10	-8
Cc1oc(-c2ccc(Cl)cc2)nc1CN1CCC(C(=O)NCc2cccs2)CC1	7	7	32	16	-18	-7
O=C(COc1ccccc1Cl)Nc1cc(Cl)ccc1Oc1ccccc1	0	-7	-5	23	-2	89*
O=S(=O)(NC(=S)c1ccccc1)c1ccccc1	7	6	-2	25	16	3
CC1(C)CC(N=c2cc(-c3ccccc3)oc3ccc(Cl)cc23)CC(C)(C)N1	-8	·	·	99*	·	·
COc1cc(/C=C2/SC(=S)NC2=O)ccc1OS(=O)(=O)c1ccc(C)cc1	-2	9	36	-8	-16	102*
CCC1CCCCN1S(=O)(=O)c1ccc(S(=O)(=O)N(Cc2ccccn2)CC2CCCO2)cc1 (stereo not drawn)	6	-8	7	34	0	79*
C=CCc1cccc(CNc2nc3ccccc3n2CCC)c1O	-12	7	14	7	4	102*
Cc1ccc(-c2cc(C(=O)N3CCOCC3)no2)cc1	-9	-50	42	67*	-91	2
N#CCSc1ncnc2c1cnn2CCO	18	17	29	-31	27	-8
Cc1ccc(S(=O)(=O)N2CCN(C(=O)COc3ccc(NC(=O)c4ccco4)cc3)CC2)cc1	3	-3	-2	-26	-20	94*
Cc1ccccc1NCc1ccc([N+](=O)[O-])s1	-11	2	-17	1	10	94*
CCOc1ccc(C(=O)NC(=S)Nc2ccccc2N2CCOCC2)cc1Br	25	3	28	21	10	101*
O=[N+]([O-])c1cc(CN2CCCC2)ccc1Sc1ccc(Cl)cc1	43	-24	24	12	-10	36
CC(C)Oc1cccc(C(=O)NC(=S)Nc2ccccc2N2CCOCC2)c1	2	-4	29	14	-25	121*
COc1ccc(-c2nn(-c3ccccc3)cc2/C=C2/SC(=S)N(CCC(=O)O)C2=O)c(C)c1	-16	-13	13	-11	-19	85*
Nc1c(Cl)ncnc1N/N=C/c1ccnc2ccccc12	-17	-23	17	-68	-14	-37
CCOC(=O)C1CCCCN1C(=O)CCc1c(C)nc2ncnn2c1C (stereo not drawn)	5	2	-15	?	17	-9
O=C(NCCNC(=O)c1ccccc1)c1ccccc1	0	-2	-4	6	-12	-6
Cc1cc(C)n(-c2cc(C(C)(C)C)nc3c(-c4ccccc4)cnn23)n1	-56	-119	-141	·	-227	29
